Assay: Her2 expression decrease, cell viability multiplex – SKBR3 breast tumor cells, AlphaScreen, ATP viability, primary screen (AID 461);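 also: percent of carrier control wells set as 100% viability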
Settings: SKBR3 Her2 protein level, 18-24 h, measured here: SKBR3 viability, ATP luminescence, at 10 µM

| SMILES | viability [%] |
| --- | --- |
| CCCCSc1nc2c(cnn2-c2ccc(F)cc2)c(=O)[nH]1 | 93.5 |
| C=C(Cl)COc1ccc2c(C)cc(=O)oc2c1 | 108 |
| COc1ccc(NC(=O)CSc2nnc(Cc3cccn3C)n2-c2ccc(F)cc2)cc1OC | 86 |
| CCCCSc1nc(CCC)cc(=O)[nH]1 | 86.5 |
| Cc1noc(/C=C/N(C)C)c1S(=O)(=O)N1CCc2ccccc21 | 99 |
| COc1cccc(/C=N/n2cnnc2)c1OCc1ccccc1 | 98 |
| COC(=O)Cn1c(CN2CCOCC2)nc2c1c(=O)n(C)c(=O)n2C | 81.5 |
| COc1ccc(N(CC(=O)Nc2cc(C)ccc2C)S(=O)(=O)c2c(C)nn(C)c2C)cc1 | 92 |
| CCOC(=O)N1CCN(C(=O)c2c(-c3ccccc3)noc2C)CC1 | 78 |
| O=C(CSc1ncnc2nc[nH]c12)c1ccc(Cl)cc1 | 76 |
| Brc1ccccc1-c1nc(-c2ccccc2)no1 | 88 |
| Cc1nc2ccc(S(=O)(=O)NC(C(=O)NCc3cccs3)C(C)C)cc2s1 (centres undefined) | 88.5 |
| COc1ccc(-n2c(Cc3cccn3C)nnc2SCC(=O)Nc2ccccc2)cc1 | 88.5 |
| O=c1oc2c3c4c(cc2s1)CCCN4CCC3 | 89 |
| COc1cc2c(cc1OC)C(C)N(C(=O)Cn1ncc3c1-c1ccccc1OC3)CC2 (centres undefined) | 90.5 |
| O=C(CSc1ccc2nnc(-c3ccccc3)n2n1)N1CCN(c2ccccc2)CC1 | 93.5 |
| CCOC(=O)C1CCCN(C(=O)c2ccc(CS(=O)(=O)c3ccc(Br)cc3)o2)C1 (centres undefined) | 85.5 |
| Cc1c(C(=O)NC2CC2)oc2ccc(S(=O)(=O)N3CCCCCC3)cc12 | 81.5 |
| CC1=C(C(=O)Nc2ccccc2)C(c2ccccn2)n2nc(CCCO)nc2N1 (centres undefined) | 94.5 |

Reference: PubChem BioAssay
